Here are results for 104 compounds from ChEMBL document CHEMBL4513216, “Probing the Open Global Health Chemical Diversity Library for Multistage-Active Starting Points for Next-Generation Antimalarials” (ACS Infect Dis, 2020).

Molecules are shown by their SMILES. Screen size: about 68,000 compounds; about 2,700 (4%) showed an effect of 50% or more. The entries come from a sample that favours strong results as a whole.

This test deals with Plasmodium berghei. Kind of test: Screen against P. berghei liver stage (PbLuc), transformed with Luciferase, at 2uM. The format is functional, HepG2. The note with it: tested at 2 uM.
For the compound `COc1cccc(NC(=O)NCc2cnn(C)c2)c1`, the INHIBITION turned out to be 7.33%.
For the compound `O=C(COC[C@]12COC[C@H]1CN(C1CCC1)C2)N1CCCC1`, the INHIBITION turned out to be -37.65%.
With `Cc1nc(CN(C)C2CCCN(c3cccnn3)C2)oc1C` (centres undefined), the INHIBITION is recorded as -6.71%.
Take `Cc1ncc2c(c1CNC(=O)C1(C)CCCCO1)CCNC2` (centres undefined): the INHIBITION was -17.55%.
To `CCC1CCCCN1C(=O)c1ccnc(N(C)C)c1` (centres undefined) belongs 16.84%.
As for `CN(CCn1cccn1)S(=O)(=O)c1cccc(F)c1C#N`, the INHIBITION is listed as -2.19%.
To `O=C(c1cncc(NCC2COc3ccccc3C2)n1)N1CCCCC1` (centres undefined) belongs 31.05%; to `CS(=O)(=O)Cc1nc(CN2CCOc3ccccc3C2)cs1`, 33.9%.
As to `CCn1ccnc1CN1CCCN(C(=O)COC2CCCCC2)CC1`, the INHIBITION is given as -2.87%.
Consider `COCCCNC(=O)CN(C)C1CCCN(c2cccnn2)C1` (centres undefined), for which the INHIBITION came to 64.16%.
Take `Cc1c(C2CC(=O)Nc3c2cnn3C(C)C)cnn1C` (centres undefined): the INHIBITION was -0.58%.
Turning to `CCC(C)NC(=O)CS(=O)(=O)Cc1cc(C)ccc1C` (centres undefined), the INHIBITION is -10.29%.
For `Cc1oc(-c2nc(C#N)c(N(C)C)o2)cc1S(=O)(=O)N1CCCC1`, the INHIBITION is listed as -20.66%.
With `CN(C)c1ccc(NC(=O)NCc2ccc(Cl)s2)cn1`, the INHIBITION was 17.62%.
On to `Cc1ccc(Oc2ncccc2C(=O)N(C)CC2OCCO2)c(C)c1`, for which the INHIBITION was 23.53%.
Regarding `CCOC(=O)[C@@H]1[C@@H](c2ccccc2)CN2CCN(C(C)=O)C[C@H]12`, the INHIBITION is 40.13%.
Turning to `CS(=O)(=O)CCC(=O)N(CCc1cccc(F)c1)C1CC1`, the INHIBITION stood at 29.22%.
For `COCCCC(=O)Nc1[nH]nc(-c2ccncc2)c1C`, the INHIBITION worked out at 1.03%.
Consider `CC1=Nc2c(c(=O)[nH]n2C(C)C)C(c2ccc(F)c(F)c2)S1` (centres undefined), for which the INHIBITION is -52.59%.
For `CCCS(=O)(=O)N1C[C@@H](c2nc(C)no2)C[C@H]2OCC[C@H]21` the value was -27.12%; for `Cc1ccc(NC(=O)Nc2cnc(N3CCN(C)CC3)nc2)cc1`, -4.34%.
As for `CCn1cnnc1CNC(=O)c1cc(Cl)ccc1O`, the INHIBITION is recorded as 2.1%.
`Cc1cc(OCC(=O)NS(=O)(=O)c2c(C)noc2C)ccc1Cl`: the INHIBITION is given as -12.48%.
On to `Cc1cccc(C)c1OC1CN(C(=O)C2CCN(C(=O)N(C)C)CC2)C1`, for which the INHIBITION was 24.23%.
For `CCCN1CCN(Cc2cccc(OCC(N)=O)c2)[C@H]2CS(=O)(=O)C[C@H]21`, the INHIBITION came out at 64.52%.
With `N#Cc1c(N2CCCN(C3CCOCC3)CC2)nc2ccccn12`, the INHIBITION was determined as 14.2%.
On to `COc1ccc(C)cc1CN1CCn2cccc2C1C` (centres undefined), for which the INHIBITION is given as 23.27%.
For `COCCN1C(=O)CCC12CCC(NCc1nccs1)CC2` (centres undefined) the value was 75.66%.
Consider `NC(=O)CCC1CCCN(c2ccnc3cc(F)ccc23)C1` (centres undefined), for which the INHIBITION was 1.01%.
For `CC1CCN(CCNC(=O)c2cncnc2C(C)C)CC1`, the INHIBITION is on record as 25.35%.
To `Cn1ncc2c1CCCC2NCc1ccc(Br)s1` (centres undefined) belongs 54.86%.
For `CS(=O)(=O)NCc1cc(=O)n2c(n1)CN(CC1CC1)CCC2` the value was 33.12%; for `CCC1CN(CC(=O)NCCC#N)CCO1` (centres undefined), 21.72%.
For `COc1ccnc(N2CCN(C(=O)COCC(F)(F)F)CC2)n1`, the INHIBITION worked out at 4.19%.
For `Cc1ccccc1[C@@H]1CN(Cc2ccc(C(F)(F)F)nc2)C[C@H]1C(=O)O`, the INHIBITION is recorded as 67.28%.
To `Cc1ccc2nc(CN3CCCC3c3cccnc3)cc(O)c2c1` (centres undefined) belongs 50.59%; to `O=C1[C@H]2CN(CC3CCOCC3)C[C@H]2CN1Cc1cccc(F)c1`, 14.13%.
With `CC(C)(C)c1nnc(CN2CCCC(c3cc(C(N)=O)[nH]n3)C2)o1` (centres undefined), the INHIBITION stood at -47.97%.
Consider `Cc1nc(CNCC2CNc3ccnn3C2)cs1` (centres undefined), for which the INHIBITION was determined as 0.05%.
Take `Cc1noc(C)c1S(=O)(=O)NC(=O)COc1cccc(C(C)C)c1`: the INHIBITION is recorded as 42.99%.
As to `O=C(CCNc1ncccn1)NCc1cccc(OC(F)F)c1`, the INHIBITION is recorded as 52.3%.
As for `Cn1cc(N2CCC3(CCCN(Cc4ccc(F)cc4)C3)C2=O)cn1` (centres undefined), the INHIBITION was 51.26%.
On to `CCO[C@H]1CO[C@@]2(CCN(Cc3ccc4c(c3)OCO4)C2)C1`, for which the INHIBITION was determined as -23.42%.
As to `COc1ccc(-n2nnnc2C(C)(C)Nc2ccc(C)cc2C)cc1`, the INHIBITION was found to be 57%.
For `CN1CCC(c2cccc(CCC(=O)NCC(N)=O)n2)CC1` the value was 7.64%; for `COc1ccc(CCC(=O)NCCN2CCC(c3cccs3)CC2)cc1`, 11.78%; for `CCc1ccc(-c2cn3c(C(=O)N[C@H](C(N)=O)[C@@H](C)O)csc3n2)cc1`, 61.82%.
As for `CSc1ccc(CNc2ccccc2CN2CCC(O)CC2)cc1`, the INHIBITION is given as 50.03%.
Take `CC=C(C)C(=O)NS(=O)(=O)c1ccc(C(F)(F)F)cn1`: the INHIBITION is listed as -31.15%.
On to `CN(C)C1CCCN(C(=O)NCCC(C)(C)C)C1` (centres undefined), for which the INHIBITION was 28.95%.
With `CCN1CC2(CCC1=O)CCN(Cc1cscn1)CC2`, the INHIBITION is reported as 50.32%.
Take `CC(C)(C)n1cc(C(=O)O)c(-c2ccc(F)cc2F)n1`: the INHIBITION was 52.98%.
For `O=c1[nH]c(NCCCO)nc2c1C1(CCCC1)Cc1ccccc1-2` the value was 43.82%.
For the compound `CCc1nnc2n1CCN(c1nc(C)cc(N(C)C)n1)C2`, the INHIBITION turned out to be 62.51%.
With `c1cnc(NC[C@@H]2CCC[C@@H]3CN(Cc4cccnc4)C[C@@H]32)nc1`, the INHIBITION worked out at 7.08%.
`CN1CCN(C(=O)NCCc2ccc(F)cc2)[C@H]2CS(=O)(=O)C[C@H]21`: the INHIBITION was 50.59%.
In the case of `O=C(NC1CC1)c1cnc(-c2noc3cc(N4CCCCC4)ccc23)s1`, the INHIBITION worked out at 18.11%.
On to `Cc1occc1C(=O)N1CCC2(CCCN(Cc3nccs3)C2)C1` (centres undefined), for which the INHIBITION is listed as 50.61%.
Consider `COc1cc2[nH]c(=O)c(CN3CCC[C@@H]3C(N)=O)cc2c(OC)c1OC`, for which the INHIBITION is listed as -30.15%.
Consider `CCOCCOC(C)C(=O)NCc1cn2cc(Br)ccc2n1` (centres undefined), for which the INHIBITION came out at -4.1%.
To `CN(Cc1cncnc1)[C@@H]1CN(C(=O)c2ccco2)[C@@H]2CCCO[C@H]12` belongs 8.17%.
For `CC(NC(=O)N1CCC[C@H]1CO)c1noc(-c2ccccc2)n1` (some centres undefined) the value was 5.28%; for `O=C(CC(F)(F)F)NCC(O)c1ccc2ccccc2c1` (centres undefined), 23.81%; for `Cc1nn(C)c(C)c1CC(=O)N1CCCC(n2ccnc2C)C1` (centres undefined), 45.83%.
Take `CCOc1ncccc1NC(=O)N1CCN(c2cccc(C)c2C)CC1`: the INHIBITION is on record as 30.91%.
In the case of `CCC(=O)N1CCCC(Cn2cc(-c3ccc(F)cc3)nn2)C1` (centres undefined), the INHIBITION is recorded as -27.82%.
For `Cc1ccncc1CN1CCOCC1c1[nH]ncc1C` (centres undefined) the value was 5.01%; for `COC(=O)CC(NC(=O)CCCn1cccn1)c1ccc(Cl)cc1` (centres undefined), -18.57%; for `c1coc(CN2C[C@@H]3OCCN(CC4CCCO4)[C@@H]3C2)c1` (some centres undefined), -44.46%.
For the compound `COc1ccc(C(=O)N2CCC(Nc3cccnn3)CC2)c(F)c1`, the INHIBITION amounted to -33.22%.
Turning to `CC(C)(C(=O)NCC(=O)NCc1ccccc1)c1ccccc1F`, the INHIBITION is given as -3.22%.
For `O=C(c1sccc1C1CC1)N1CCN(c2nccs2)CC1`, the INHIBITION was -15.54%.
On to `O=C(C1CCCCC1)N1CCC2(CCCN2CC2CC2)CC1`, for which the INHIBITION is on record as 24.15%.
For `CCC(c1ccc(F)cc1)N1CCn2c(CO)nnc2C1` (centres undefined), the INHIBITION is 18.76%.
As for `O=C(CC1Cn2ncnc2NC1=O)Nc1cccc(C(F)(F)F)c1` (centres undefined), the INHIBITION came to 0%.
As for `O=C(NCCCn1nc2ccccn2c1=O)NC1CCC(O)CC1` (centres undefined), the INHIBITION was 8.3%.
To `Cn1c(C2CC2)nc2c1CCN(CCOc1cccc(F)c1)C2` belongs -9.49%; to `CCc1nc(C(=O)N2CCCCC2)nn1-c1ccccc1Cl`, -41.76%; to `Cc1ccccc1C(C)NC(=O)c1ccc(=O)n(C)c1` (centres undefined), 64.9%.
For `O=S(=O)(Cc1cccc(Cl)c1)CC(O)Cn1cccn1` (centres undefined) the value was -17.17%; for `Cc1cc2c(N3CCC(N(C)Cc4cnn(C)c4)CC3)ncnc2s1`, 10.13%; for `CC(C)(C)c1ncc(CNCC2CCCn3ccnc32)s1` (centres undefined), 52.98%.
For `Cc1cc(C(=O)N2CCCC(n3ccnc3C)C2)c(C)s1` (centres undefined), the INHIBITION came to -0.55%.
For `Cc1cccc(-n2nc(CC(C)C)nc2CS(C)(=O)=O)c1` the value was 3.92%.
Regarding `N#Cc1cccc(CS(=O)(=O)NC(Cc2ccccc2)C(N)=O)c1` (centres undefined), the INHIBITION was 18.29%.
As for `CCS(=O)(=O)N1CCc2ccc(NC(=O)Nc3cccc(SC)c3)cc21`, the INHIBITION is recorded as 47.4%.
For the compound `CCC(CO)N(Cc1ccco1)C(=O)c1ccccc1NC` (centres undefined), the INHIBITION was 4.57%.
Turning to `O=S(=O)(c1cc(F)cc(F)c1)N1CCC(Oc2ccc(Cl)cn2)CC1`, the INHIBITION stood at 20.5%.
As for `Cc1nc(N2CCC(O)(c3ccc(F)cc3)CC2)c2c(C)nn(C)c2n1`, the INHIBITION is given as 15.92%.
With `CC(O)CN1CCN(Cc2nnc(C3CC3)o2)CC1` (centres undefined), the INHIBITION came to 7.54%.
For `CC(=O)Nc1ccc(/C=C/c2ncc(C(=O)O)s2)cc1` the value was 69.71%.
Turning to `COCC[C@]1(O)CCN(Cc2ccccn2)C[C@H]1C`, the INHIBITION is listed as 5.39%.
To `OC(COCc1ccco1)CSc1nnc2ccccn12` (centres undefined) belongs 76.82%; to `CN(C)c1nc(NCCc2cnccn2)ncc1F`, 44.19%; to `COCCC(=O)N1CCc2cc(Cl)cc(Cl)c2C1`, -10.6%.
Consider `O=C(CN1CCOC(CNc2cccnn2)C1)NCc1ccccn1` (centres undefined), for which the INHIBITION amounted to 33.12%.
In the case of `CS(=O)(=O)N1CCO[C@@H]2CN(C(=O)COC3CCCC3)C[C@@H]2C1`, the INHIBITION is listed as 17.4%.
Regarding `c1cncc(OCC2CN(Cc3ccsc3)Cc3nccn3C2)c1` (centres undefined), the INHIBITION is 45.82%.
With `CC(C)CN1CCC2(CCN(CC3CC3)CC2)C1=O`, the INHIBITION is on record as 16.25%.
For `CN(Cc1ccncc1)C1COC2(CCN(Cc3ccco3)CC2)C1` (centres undefined) the value was 45.36%; for `Cc1ncc(CNC(=O)c2oc3ccccc3c2CN(C)C)s1`, -21.47%; for `NC(=O)c1sc2ccccc2c1C1CCN(S(=O)(=O)N2CCOCC2)C1` (centres undefined), -18.15%.
Regarding `COCCCn1ccnc1-c1cnc(OC)nc1`, the INHIBITION is on record as -26.85%.
For `O=S(=O)(c1cccnc1)N1CCCCC1CCN1CCOCC1` (centres undefined) the value was -13%.
